# In the supplement of paper PMC6411743:
# ± gives the standard deviation of the averaged measurements. Targets with the largest changes are over-represented here; the source holds about 5,400 in all.
# Compound: Nc1nc2c(ncn2[C@@H]2O[C@H](COP(=O)(O)OP(=O)(O)OP(=O)(O)O)[C@@H](O)[C@H]2O)c(=O)[nH]1 [guanosine triphosphate]
# Assay: NP40-soluble protein abundance relative to vehicle (solubility fold change) (ratio); higher = more soluble protein in presence of GTP
# Outline: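 Eight concentrations, 0.1 to 10 mM, were tested on Jurkat crude lysate for 10 min at room temperature and then 3 min at 37 °C, in three independent experiments. The lysate was solubilised with 0.8% NP40 and benzonase, ultracentrifuged, and the supernatant TMT-labelled for LC-MS/MS. Each value is the fold change against the detergent-processed vehicle in its own replicate, from vsn-normalised intensities.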
# UniProt Q02241, sequence (Q02241 whole entry, one chain of several): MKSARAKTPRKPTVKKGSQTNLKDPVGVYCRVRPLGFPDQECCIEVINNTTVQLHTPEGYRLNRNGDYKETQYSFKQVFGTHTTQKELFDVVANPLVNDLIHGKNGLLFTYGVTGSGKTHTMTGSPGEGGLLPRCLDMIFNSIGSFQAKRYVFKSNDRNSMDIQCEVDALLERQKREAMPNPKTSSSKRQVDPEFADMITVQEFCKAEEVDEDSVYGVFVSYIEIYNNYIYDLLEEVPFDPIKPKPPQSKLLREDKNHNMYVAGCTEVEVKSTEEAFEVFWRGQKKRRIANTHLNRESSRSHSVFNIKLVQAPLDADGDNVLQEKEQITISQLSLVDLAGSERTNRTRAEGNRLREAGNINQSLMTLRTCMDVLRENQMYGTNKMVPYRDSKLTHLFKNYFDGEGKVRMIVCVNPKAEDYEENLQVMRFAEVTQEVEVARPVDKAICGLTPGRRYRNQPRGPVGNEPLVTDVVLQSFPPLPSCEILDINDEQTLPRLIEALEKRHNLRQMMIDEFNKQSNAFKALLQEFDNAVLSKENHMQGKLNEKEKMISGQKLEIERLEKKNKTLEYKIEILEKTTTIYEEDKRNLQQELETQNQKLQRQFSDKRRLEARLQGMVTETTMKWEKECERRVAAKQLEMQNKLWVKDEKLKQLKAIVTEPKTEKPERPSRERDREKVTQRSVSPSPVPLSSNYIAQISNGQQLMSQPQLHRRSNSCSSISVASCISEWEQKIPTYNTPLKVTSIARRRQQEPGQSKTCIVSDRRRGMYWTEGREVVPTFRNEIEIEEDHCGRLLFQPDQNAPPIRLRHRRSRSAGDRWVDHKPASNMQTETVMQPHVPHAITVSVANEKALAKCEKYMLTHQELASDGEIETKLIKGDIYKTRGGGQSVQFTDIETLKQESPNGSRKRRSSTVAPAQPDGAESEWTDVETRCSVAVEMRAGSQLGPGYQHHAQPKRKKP
# UniProt O15111, sequence (O15111 whole entry): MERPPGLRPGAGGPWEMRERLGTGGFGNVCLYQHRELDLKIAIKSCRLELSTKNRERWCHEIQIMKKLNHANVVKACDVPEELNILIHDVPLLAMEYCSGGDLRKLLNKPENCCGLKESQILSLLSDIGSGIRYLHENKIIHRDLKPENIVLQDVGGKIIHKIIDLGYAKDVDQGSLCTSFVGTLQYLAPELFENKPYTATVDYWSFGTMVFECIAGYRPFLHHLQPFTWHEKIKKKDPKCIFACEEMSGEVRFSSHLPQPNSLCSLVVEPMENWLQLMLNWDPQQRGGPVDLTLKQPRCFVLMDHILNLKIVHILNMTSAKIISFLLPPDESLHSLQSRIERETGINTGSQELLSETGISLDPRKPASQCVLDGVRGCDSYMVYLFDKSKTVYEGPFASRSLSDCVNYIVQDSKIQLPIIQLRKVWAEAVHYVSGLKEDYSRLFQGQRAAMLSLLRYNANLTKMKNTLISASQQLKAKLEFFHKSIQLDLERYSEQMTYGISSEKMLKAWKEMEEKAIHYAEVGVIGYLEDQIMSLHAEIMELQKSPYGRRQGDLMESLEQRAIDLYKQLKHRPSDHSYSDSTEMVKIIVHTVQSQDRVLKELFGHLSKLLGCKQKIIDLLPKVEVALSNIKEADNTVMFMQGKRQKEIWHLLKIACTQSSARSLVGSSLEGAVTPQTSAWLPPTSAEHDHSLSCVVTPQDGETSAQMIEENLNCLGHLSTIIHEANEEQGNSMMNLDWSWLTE
# UniProt P37198, sequence (P37198 whole entry): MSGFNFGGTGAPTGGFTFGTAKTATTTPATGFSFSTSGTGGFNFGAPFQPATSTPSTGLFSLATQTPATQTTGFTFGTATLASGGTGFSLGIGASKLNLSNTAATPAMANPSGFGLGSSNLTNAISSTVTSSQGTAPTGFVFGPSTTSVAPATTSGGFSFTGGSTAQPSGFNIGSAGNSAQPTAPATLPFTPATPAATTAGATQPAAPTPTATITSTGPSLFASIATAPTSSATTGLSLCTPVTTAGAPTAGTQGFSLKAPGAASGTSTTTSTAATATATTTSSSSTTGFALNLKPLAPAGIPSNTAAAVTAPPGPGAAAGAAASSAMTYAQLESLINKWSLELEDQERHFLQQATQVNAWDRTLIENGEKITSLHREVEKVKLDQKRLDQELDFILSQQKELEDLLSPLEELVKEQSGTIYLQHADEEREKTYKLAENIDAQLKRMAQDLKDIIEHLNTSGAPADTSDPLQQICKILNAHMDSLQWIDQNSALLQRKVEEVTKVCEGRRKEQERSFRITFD
# UniProt P48634, sequence (P48634 whole entry): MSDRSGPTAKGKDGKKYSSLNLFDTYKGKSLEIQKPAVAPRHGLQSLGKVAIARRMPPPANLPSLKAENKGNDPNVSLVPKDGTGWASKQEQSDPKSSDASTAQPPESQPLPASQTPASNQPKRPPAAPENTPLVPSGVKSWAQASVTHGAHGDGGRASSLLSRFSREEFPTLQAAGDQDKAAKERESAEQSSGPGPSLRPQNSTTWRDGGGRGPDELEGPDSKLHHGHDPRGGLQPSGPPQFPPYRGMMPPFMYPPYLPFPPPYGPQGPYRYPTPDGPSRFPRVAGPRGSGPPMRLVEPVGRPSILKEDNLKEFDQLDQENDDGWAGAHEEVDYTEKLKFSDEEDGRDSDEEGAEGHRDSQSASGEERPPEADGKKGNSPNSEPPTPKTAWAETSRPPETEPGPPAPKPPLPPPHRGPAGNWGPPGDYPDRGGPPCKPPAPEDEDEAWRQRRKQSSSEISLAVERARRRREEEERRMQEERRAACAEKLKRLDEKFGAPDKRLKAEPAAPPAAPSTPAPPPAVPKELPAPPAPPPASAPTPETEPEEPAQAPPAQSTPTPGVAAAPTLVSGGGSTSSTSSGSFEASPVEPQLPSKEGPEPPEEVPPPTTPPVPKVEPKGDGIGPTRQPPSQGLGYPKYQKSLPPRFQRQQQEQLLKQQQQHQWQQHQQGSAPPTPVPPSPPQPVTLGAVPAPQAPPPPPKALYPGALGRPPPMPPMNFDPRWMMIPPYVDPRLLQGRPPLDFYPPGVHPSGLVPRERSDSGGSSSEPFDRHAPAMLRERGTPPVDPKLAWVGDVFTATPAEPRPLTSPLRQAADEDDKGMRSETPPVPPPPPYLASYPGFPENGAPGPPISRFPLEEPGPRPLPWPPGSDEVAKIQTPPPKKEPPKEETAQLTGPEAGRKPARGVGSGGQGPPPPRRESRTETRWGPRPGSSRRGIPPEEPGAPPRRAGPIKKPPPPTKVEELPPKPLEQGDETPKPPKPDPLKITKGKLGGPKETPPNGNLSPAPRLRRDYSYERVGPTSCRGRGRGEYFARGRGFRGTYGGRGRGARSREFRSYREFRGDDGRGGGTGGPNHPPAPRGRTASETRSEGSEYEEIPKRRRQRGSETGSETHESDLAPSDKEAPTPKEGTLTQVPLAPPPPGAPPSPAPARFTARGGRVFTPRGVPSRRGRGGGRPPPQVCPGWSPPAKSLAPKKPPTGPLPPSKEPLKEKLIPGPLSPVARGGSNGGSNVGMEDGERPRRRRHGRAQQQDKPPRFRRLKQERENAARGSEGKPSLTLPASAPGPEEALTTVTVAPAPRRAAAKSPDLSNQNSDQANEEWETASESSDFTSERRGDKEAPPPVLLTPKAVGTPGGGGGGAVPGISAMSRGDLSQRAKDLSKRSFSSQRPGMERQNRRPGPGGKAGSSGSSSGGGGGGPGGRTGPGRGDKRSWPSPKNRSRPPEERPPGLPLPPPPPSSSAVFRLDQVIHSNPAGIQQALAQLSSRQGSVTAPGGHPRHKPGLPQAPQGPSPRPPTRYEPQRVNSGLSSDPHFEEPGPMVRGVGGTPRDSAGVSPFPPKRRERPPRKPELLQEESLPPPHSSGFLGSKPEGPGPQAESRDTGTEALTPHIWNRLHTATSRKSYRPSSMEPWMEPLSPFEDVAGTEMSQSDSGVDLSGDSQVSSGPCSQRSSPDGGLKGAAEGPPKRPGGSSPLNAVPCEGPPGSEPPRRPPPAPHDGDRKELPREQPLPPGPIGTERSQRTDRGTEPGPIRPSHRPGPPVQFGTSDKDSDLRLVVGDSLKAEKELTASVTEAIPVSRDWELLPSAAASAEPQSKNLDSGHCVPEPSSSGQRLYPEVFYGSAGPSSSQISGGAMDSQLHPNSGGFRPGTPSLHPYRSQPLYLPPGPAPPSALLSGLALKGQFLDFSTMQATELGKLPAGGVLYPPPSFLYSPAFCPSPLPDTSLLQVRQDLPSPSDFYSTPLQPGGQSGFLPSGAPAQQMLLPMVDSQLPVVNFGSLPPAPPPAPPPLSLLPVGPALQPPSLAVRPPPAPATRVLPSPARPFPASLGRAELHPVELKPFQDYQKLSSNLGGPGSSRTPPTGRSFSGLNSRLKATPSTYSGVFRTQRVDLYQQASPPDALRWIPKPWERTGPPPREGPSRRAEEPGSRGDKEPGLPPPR
# UniProt P06239, sequence (P06239 whole entry, looked up): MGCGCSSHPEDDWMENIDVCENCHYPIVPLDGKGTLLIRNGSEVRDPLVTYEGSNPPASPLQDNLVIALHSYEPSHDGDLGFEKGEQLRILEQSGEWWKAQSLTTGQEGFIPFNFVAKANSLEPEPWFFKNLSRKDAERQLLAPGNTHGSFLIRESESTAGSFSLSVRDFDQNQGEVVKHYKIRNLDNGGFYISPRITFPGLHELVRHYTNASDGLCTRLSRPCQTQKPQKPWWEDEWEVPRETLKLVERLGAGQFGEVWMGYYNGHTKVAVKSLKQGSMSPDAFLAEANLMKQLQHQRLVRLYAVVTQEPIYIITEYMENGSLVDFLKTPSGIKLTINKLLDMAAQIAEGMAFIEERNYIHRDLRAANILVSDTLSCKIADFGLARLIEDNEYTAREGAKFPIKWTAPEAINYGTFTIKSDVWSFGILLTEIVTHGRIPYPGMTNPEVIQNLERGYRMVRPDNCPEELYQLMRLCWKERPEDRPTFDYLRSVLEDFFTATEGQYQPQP
# UniProt O43324, sequence (O43324 whole entry): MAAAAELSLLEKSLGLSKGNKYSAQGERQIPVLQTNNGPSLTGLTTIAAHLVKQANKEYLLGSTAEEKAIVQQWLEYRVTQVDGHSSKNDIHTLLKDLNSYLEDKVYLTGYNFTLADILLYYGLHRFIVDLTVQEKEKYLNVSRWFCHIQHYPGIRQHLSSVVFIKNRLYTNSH
Target,NP40-soluble protein abundance (concentration: 0.1mM),NP40-soluble protein abundance (concentration: 0.5mM),NP40-soluble protein abundance (concentration: 1mM),NP40-soluble protein abundance (concentration: 2mM),NP40-soluble protein abundance (concentration: 4mM),NP40-soluble protein abundance (concentration: 6mM),NP40-soluble protein abundance (concentration: 8mM),NP40-soluble protein abundance (concentration: 10mM)
UniProt O60861|O60861-1|O60861-4,1 ± 0.02,1.01 ± 0.071,1.01 ± 0.047,0.94 ± 0.063,0.935 ± 0.035,0.929 ± 0.04,0.978 ± 0.046,0.888 ± 0.06
EEF1E1 (UniProt O43324),1.05 ± 0.28,0.987 ± 0.27,1.24 ± 0.41,1.43 ± 0.46,1.41 ± 0.44,1.39 ± 0.45,1.22 ± 0.39,1.31 ± 0.55
UniProt P11388|P11388-2|P11388-3|P11388-4,1.06 ± 0.054,1.14 ± 0.036,1.2 ± 0.022,1.43 ± 0.052,1.73 ± 0.1,1.94 ± 0.16,2.01 ± 0.18,2.12 ± 0.15
SLC16A7 (UniProt O60669),1.09 ± 0.034,0.98 ± 0.24,1.143 ± 0.0046,1.06 ± 0.15,1.1 ± 0.079,0.966 ± 0.15,1.12 ± 0.089,1.05 ± 0.16
ESD (UniProt P10768),0.959 ± 0.015,0.958 ± 0.032,0.924 ± 0.032,0.876 ± 0.025,0.882 ± 0.034,0.897 ± 0.04,0.875 ± 0.044,0.839 ± 0.059
J3KPP4|O95232|H0YA81 (UniProt O95232),1.13 ± 0.027,1.45 ± 0.062,1.54 ± 0.1,1.54 ± 0.095,1.56 ± 0.12,1.63 ± 0.13,1.72 ± 0.19,1.74 ± 0.18
UniProt O15111,1.03 ± 0.04,1.04 ± 0.07,0.963 ± 0.052,0.964 ± 0.081,0.961 ± 0.06,0.927 ± 0.061,0.891 ± 0.013,0.887 ± 0.024
J3QT87|Q96SW2|Q96SW2-2 (UniProt Q96SW2),1.07 ± 0.084,1.07 ± 0.1,0.979 ± 0.034,1.03 ± 0.12,1.05 ± 0.061,1.04 ± 0.1,0.946 ± 0.047,0.931 ± 0.039
J3QQJ5|Q9Y2L5 (UniProt Q9Y2L5),1.09 ± 0.062,1.1 ± 0.12,1.05 ± 0.091,1.03 ± 0.11,1 ± 0.14,0.989 ± 0.13,1.01 ± 0.12,0.981 ± 0.13
UniProt O60488|O60488-2|D6RD96,1.02 ± 0.028,1.08 ± 0.053,0.9363 ± 0.0046,0.939 ± 0.066,0.908 ± 0.045,0.905 ± 0.049,0.894 ± 0.039,0.843 ± 0.086
UniProt P17812,1.04 ± 0.085,1.03 ± 0.089,0.924 ± 0.05,0.916 ± 0.096,0.904 ± 0.077,0.883 ± 0.076,0.864 ± 0.041,0.819 ± 0.086
YARS (UniProt P54577),0.952 ± 0.037,0.969 ± 0.029,0.92 ± 0.042,0.878 ± 0.048,0.864 ± 0.061,0.874 ± 0.048,0.872 ± 0.043,0.849 ± 0.066
FXR1 (UniProt P51114),1.13 ± 0.11,1.23 ± 0.075,1.31 ± 0.042,1.54 ± 0.07,1.885 ± 0.0094,2.02 ± 0.03,2.16 ± 0.091,2.28 ± 0.13
J3KPS0|Q9NXW2|Q9NXW2-2 (UniProt Q9NXW2),1.01 ± 0.065,0.995 ± 0.088,0.984 ± 0.083,0.935 ± 0.064,0.913 ± 0.066,0.918 ± 0.1,0.967 ± 0.082,0.925 ± 0.063
P0C0S5|Q71UI9 (UniProt Q71UI9+P0C0S5),0.898 ± 0.042,0.919 ± 0.033,1.11 ± 0.065,1.11 ± 0.06,1.12 ± 0.06,1.25 ± 0.094,1.25 ± 0.079,1.57 ± 0.18
UniProt P27824|P27824-2,0.965 ± 0.034,1 ± 0.013,0.95 ± 0.04,0.928 ± 0.048,0.883 ± 0.061,0.922 ± 0.06,0.906 ± 0.035,0.896 ± 0.051
KIN (UniProt O60870),0.9988 ± 0.0042,0.993 ± 0.013,0.9497 ± 0.0058,0.929 ± 0.029,0.916 ± 0.021,0.908 ± 0.024,0.9015 ± 0.007,0.885 ± 0.053
PSMB4 (UniProt P28070),0.926 ± 0.12,1.01 ± 0.11,0.939 ± 0.11,1.04 ± 0.14,1.05 ± 0.21,1.03 ± 0.22,0.945 ± 0.14,0.976 ± 0.14
UniProt O75170|O75170-2|O75170-3|O75170-4|O75170-5,1 ± 0.15,0.979 ± 0.059,1.03 ± 0.12,1 ± 0.043,0.973 ± 0.071,0.992 ± 0.056,0.963 ± 0.065,1.05 ± 0.075
UniProt P06239|P06239-3,1.013 ± 0.0087,1.04 ± 0.034,0.994 ± 0.022,1 ± 0.032,1 ± 0.023,0.963 ± 0.015,0.929 ± 0.026,0.919 ± 0.039
UniProt P00387|P00387-2|P00387-3,1.11 ± 0.13,1.1 ± 0.14,0.945 ± 0.11,0.947 ± 0.15,0.938 ± 0.14,0.925 ± 0.14,0.882 ± 0.1,0.853 ± 0.14
AKR1A1 (UniProt P14550),0.93 ± 0.035,0.912 ± 0.034,0.888 ± 0.04,0.876 ± 0.037,0.873 ± 0.047,0.849 ± 0.04,0.831 ± 0.088,0.825 ± 0.08
UniProt P48634|P48634-2|P48634-3,1.07 ± 0.034,1.06 ± 0.0091,1.19 ± 0.1,1.27 ± 0.03,1.42 ± 0.062,1.52 ± 0.096,1.7 ± 0.19,1.84 ± 0.28
UniProt O75143|O75143-2|O75143-5,0.993 ± 0.038,0.996 ± 0.042,1.01 ± 0.065,1.02 ± 0.081,0.967 ± 0.024,0.959 ± 0.088,0.937 ± 0.058,0.947 ± 0.041
UniProt P54578|P54578-2,0.975 ± 0.029,0.998 ± 0.021,0.935 ± 0.027,0.922 ± 0.013,0.903 ± 0.026,0.897 ± 0.02,0.895 ± 0.038,0.876 ± 0.046
NUP62 (UniProt P37198),0.8692 ± 0.0052,0.889 ± 0.025,1.01 ± 0.021,0.955 ± 0.038,0.988 ± 0.064,1.06 ± 0.053,1.08 ± 0.052,1.19 ± 0.047
J3KNZ9 (UniProt Q9HAH7),1.01 ± 0.12,0.933 ± 0.095,0.978 ± 0.056,0.984 ± 0.061,0.971 ± 0.051,1.01 ± 0.05,1.02 ± 0.015,1.01 ± 0.061
UniProt P12931|P12931-2,1.05 ± 0.05,1.05 ± 0.063,0.955 ± 0.018,0.9845 ± 0.0092,0.905 ± 0.063,0.896 ± 0.015,0.894 ± 0.052,0.837 ± 0.074
H7BYN4|Q02241|Q02241-2|Q02241-3 (UniProt Q02241),1.1 ± 0.048,1.03 ± 0.036,1.0707 ± 0.00082,1.09 ± 0.021,1.114 ± 0.0076,1.13 ± 0.046,1.12 ± 0.084,1.09 ± 0.041
